# Assay results reported in PubChem BioAssay AID463173 (ICCB-Longwood Screening Facility, Harvard Medical School, 2010).
# Among all 52,000 compounds or so, about 4,300 (8.3%) were called active. This is one part of a sample in which actives are shown more often than they occur. A number with no mark means an inactive call. Cut-off read from the data, not from the text of the source: active = survival mostly below about 52% (no sharp cut-off); inactive = mostly above about 56%.
# Test system: DeltatarO mutant
# Test: S. aureus survival, RN4220 and DeltatarO strains – OD600, teichoic acid synthesis inhibitors, primary screen (AID 463173)
# Details: S. aureus RN4220 wild type/DeltatarO growth, OD600, 18 h, stronger effect = lower value, screened at 18.75 µg/mL (by protocol)
row,SMILES,survival
1,CCOc1ccc2ncc3c(-c4cccc(OC)c4)nn(-c4ccccc4)c3c2c1,100%
2,Cc1ccc(N2CC(C(=O)NCc3nnnn3-c3ccc(C)c(C)c3)CC2=O)cc1 (centres undefined),69%
3,Cc1cc(NC(=O)OC2CCCC2)ccc1NC(=O)OC1CCCCC1,75%
4,Cc1ccc(CSc2ncc(Cl)c(C(=O)NCc3ccccc3)n2)cc1,79%
5,COc1cccc(-n2cc(C(=O)Nc3cccc(C(F)(F)F)c3)c3ccccc3c2=O)c1,61%
6,CCc1nn(CC(=O)N2CCN(c3cccc(OC)c3)CC2)c(=O)c2cc3occc3n12,91%
7,CCc1ccccc1NC(=O)C1=C(C)C(=O)OC12CCCCCC2,58%
8,CCn1c(CNc2nc(-c3ccccc3)cs2)nnc1SCC(=O)c1ccc(OC)cc1,87%
9,Cn1c(=O)c2c(nc(CN3CCN(c4ccccc4F)CC3)n2Cc2ccccc2F)n(C)c1=O,92%
10,COc1ccc(N(CC(=O)NCc2ccc(F)cc2)S(=O)(=O)c2c(C)n[nH]c2C)cc1,79%
11,Cc1ccc(-n2ncc3c(N(C)C)ncnc32)cc1Cl,94%
12,COc1cc2c(cc1NC(=O)C(C)Oc1ccccc1)oc1ccccc12 (centres undefined),-1% (active)
13,CCOc1ccccc1Nc1sc(C(=O)c2ccc(Cl)cc2)c(N)c1C#N,94%
14,COc1cccc(C(c2nnnn2CCC(C)C)N2CCN(c3cccc(C)c3C)CC2)c1OC (centres undefined),82%
15,CCC(=O)N1CCc2cc(CNC(=O)c3cccc(N(C)C)c3)ccc21,84%
16,Cc1ccc(Cn2ccn(Cc3ccc(C)cc3)c(=O)c2=O)cc1,97%
17,CCc1cccc(NC(=O)c2ccc(CN3C(=O)C(C)=C(c4ccc(OC)cc4)S3(=O)=O)cc2)c1,71%
18,c1ccc(CNc2nnnn2-c2ccccc2)cc1,93%
19,Cc1c(Cl)cccc1Nc1nc(N)nc(CSc2nc3ccccc3s2)n1,24% (active)
20,C=CS(=O)(=O)c1ccc(Oc2ccc(S(=O)(=O)C=C)cc2)cc1,103%
21,COc1ccc(N(CC(=O)Nc2cc(OC)cc(OC)c2)S(=O)(=O)c2c(C)noc2C)cc1,45% (active)
22,O=C(c1ccc2c(c1)N(Cc1ccc(Cl)cc1)C(=O)c1ccccc1S2(=O)=O)N1CCOCC1,96%
23,Cc1ccc(Cl)cc1N1CCN(C(=O)CCCn2c(=O)[nH]c3ccc(Br)cc3c2=O)CC1,29% (active)

row,SMILES,survival
1,CCOC(=O)CNc1c(-c2ccc(OC)cc2)nc2ccc(Cl)cn12,58%
2,Cc1ccccc1OCCSc1nc2ccc(NC(=O)c3ccccc3)cc2s1,57%
3,Cc1cccc(N2CCN(Cc3nnc(-c4cccc(Br)c4)o3)CC2)c1C,72%
4,O=C(Nc1nnc2n1CCS2)c1ccccc1C(F)(F)F,93%
5,CCc1nn(CC(=O)Nc2ccc(N(CC)CC)cc2C)c(=O)c2cc3sccc3n12,77%
6,O=S(=O)(c1ccc(C2CCCCC2)cc1)N1CCN(c2cc(Cl)ccc2Cl)CC1,72%
7,CCOC(=O)c1c(NC(=O)CSc2cn(CCNC(=O)c3ccc(OCC)cc3)c3ccccc23)sc2c1CCCC2,93%
8,COc1ccc(Nc2ncnc3onc(C)c23)cc1Cl,87%
9,Cc1nc2nc(NCc3cccc(Cl)c3)[nH]n2c(=O)c1Cc1ccccc1,78%
10,Cc1c(C(=O)NCCN(C)C)oc2c1-c1nn(Cc3ccccc3Cl)cc1CC2,110%
11,O=C(c1ccccc1)N1CCC(c2nc3c(nnn3Cc3ccccc3)c(=O)[nH]2)CC1,13% (active)
12,CCCN(C(=O)c1c(C)oc2ncnc(N3CCOCC3)c12)c1ccc(Cl)c(Cl)c1,46%
13,CCc1ccccc1NC(=O)CCCN1C(=O)CCn2nc(-c3cn(C)c4ccccc34)cc21,130%
14,CCOC(=O)c1ccc(Nc2nc3ccc(C(=O)c4ccccc4)cc3n3c(C)nnc23)cc1,109%
15,O=C(Cc1ccc(Cl)cc1)Nc1nnc2n1CCS2,77%
16,CC(C)(C)c1ccc(Cn2c(=N)n(CC(O)c3ccco3)c3ccccc32)cc1 (centres undefined),5% (active)
17,Cc1ccc(S(=O)(=O)N(CC(=O)Nc2c(C)cccc2C)c2cccc(Cl)c2)cc1,46% (active)
18,Cc1nnc(N2CCC(C(=O)N3CCCCC3)CC2)c2nn(-c3ccc(Cl)cc3)c(C)c12,95%
19,CCC(O)(CCN1CCCCC1)c1ccccc1 (centres undefined),80%
20,CCOCCCNC(=O)c1ccc2c(c1)NC(=O)C(CS(=O)(=O)Cc1ccc(F)cc1Cl)N2 (centres undefined),88%
21,CCOc1ccc(NC(=O)CSc2nc3ccccc3nc2N2CCOCC2)cc1,87%
22,O=C(CSc1nc2ccccc2n1Cc1ccccc1)Nc1ccccn1,81%
23,CCOC(=O)c1c(NC(=O)c2cc(CC)on2)sc(C(C)=O)c1C,52%

row,SMILES,survival
1,CCc1nc(-c2cc(S(=O)(=O)N3CCN(c4ccccc4)CC3)ccc2OC)no1,51%
2,Cc1ccc(Cn2cc(S(=O)(=O)c3ccc(Cl)cc3)c(=O)c3cc4c(cc32)OCO4)cc1,77%
3,Cc1cccc(NC(=O)COC(=O)CCCC2=NS(=O)(=O)c3ccccc3N2)c1,-2% (active)
4,Cn1c(=O)c2c(nc(Oc3ccccc3)n2Cc2c(Cl)cccc2Cl)n(C)c1=O,84%
5,Cc1ccc(-n2c(=O)c3ccc(C(=O)NCc4ccccc4Cl)cc3n(CC(=O)Nc3ccc(C)cc3C)c2=O)cc1,79%
6,COC(=O)c1c(NC(=O)c2ccc(C(C)(C)C)cc2)sc2c1CCC(C)C2 (centres undefined),85%
7,CCOc1ccc(Br)cc1C1NC(=O)c2c(sc3c2CCN(C)C3)N1 (centres undefined),60%
8,CCC(=O)C1=C(c2ccc(F)cc2)N(C(=O)CC)n2cnnc2S1,128%
9,COc1cc2ncc3c(-c4ccccc4)nn(-c4ccc(C)cc4)c3c2cc1OC,47% (active)
10,COC(=O)c1ccc(NC(=O)C(=O)NCC(c2cccnc2)N2CCc3ccccc32)cc1 (centres undefined),34% (active)
11,COC(=O)c1c(SCC(=O)Nc2ccccc2OC)[nH]c2ccccc2c1=O,55%
12,CC(C)Oc1ccc(CN2CCc3nc(Nc4ccc5c(c4)OCCO5)ncc3C2)cc1,77%
13,CCc1ccc(NC(=O)Cc2csc(COc3cccc(C)c3)n2)cc1,88%
14,Cc1nc2ccn(Cc3cccs3)c(=O)c2cc1C(=O)NCc1ccc(Br)cc1,70%
15,Cc1ccc(Nc2nc3nonc3nc2Nc2cccc(C(F)(F)F)c2)cc1Cl,-1% (active)
16,CCc1nnc(SCc2nc(-c3ccc(OC)c(OC)c3)oc2C)c2cc3sc(C)cc3n12,69%
17,Cc1cc(C(=O)Nc2ccc(-n3c(C)nc4ccccc4c3=O)cc2)ccc1[N+](=O)[O-],131%
18,Cc1cccc(N2CCN(S(=O)(=O)c3ccc(F)c(C(=O)Nc4cccc(Cl)c4C)c3)CC2C)c1 (centres undefined),85%
19,COc1ccc(OC)c(C2CC(=O)Nc3c2c(=O)[nH]c2nc4ccccc4n32)c1 (centres undefined),164%
20,Cc1ccc(CNS(=O)(=O)c2ccc3c(c2)CCN3S(C)(=O)=O)cc1,94%
21,Cc1cccc(C(=O)Nc2sc3c(c2C(=O)NC(C)C)CCCC3)c1,46% (active)
22,Cc1cc(C)cc(Nc2ncnc3onc(-c4ccc(F)cc4)c23)c1,84%
23,COc1ccc(CNC(=O)CCC2N=C3c4ccccc4N=C(SCc4ccc(F)cc4)N3C2=O)cc1 (centres undefined),83%

row,SMILES,survival
1,CCSc1ncc(Cl)c(C(=O)Nc2ccc(S(=O)(=O)N(C)c3ccccc3)cc2)n1,71%
2,Cc1ccc(-c2noc(CN(C(=O)COc3cc(C)cc(C)c3C)C(C)C)n2)cc1,-3% (active)
3,CCc1ccc(CSc2nc(-c3ccccc3OC)nc3c2Cc2c(CO)cnc(C)c2O3)cc1,90%
4,Cn1cc(S(=O)(=O)N2CCCCCC2)cc1C(=O)Nc1ccc(Cl)c(C(F)(F)F)c1,67%
5,CC(=O)Nc1nonc1-c1nnc(SCC(=O)Nc2c(C)cccc2C)n1-c1ccccc1,56%
6,Cc1cccc(NC(=O)c2cc(S(=O)(=O)N3CCCCCC3)cn2C)c1C,67%
7,CC1CCN(S(=O)(=O)c2cc(C(=O)N3CCN(c4ccccc4F)CC3)n(C)c2)CC1,70%
8,Cc1cc(Cl)ccc1NC(=O)CN1C(=O)C(=O)c2ccccc21,71%
9,CCc1ccccc1NC(=O)c1cc(S(=O)(=O)N2CCc3ccccc32)ccc1F,95%
10,Cn1c(C(=O)NCCc2ccccc2)cc2c(=O)n3ccccc3nc21,48% (active)
11,Cc1cc(O)c2c(C)c(CC(=O)NCc3ccccc3Cl)c(=O)oc2c1,62%
12,COc1ccc(Br)c2c1-c1nc(NC(=O)c3ccc(F)cc3)sc1C2,67%
13,Cc1ccc(-n2nc(CO)c(C(=O)NC(C)CCCc3ccccc3)n2)cc1C (centres undefined),94%
14,COc1ccc(S(=O)(=O)c2c(SC)nn(CC(=O)Nc3ccc(C)c(Cl)c3)c2N)cc1,83%
15,Cc1sc2c(c1C)c(=O)n(-c1ccc(Cl)cc1)c(=O)n2Cc1cc(=O)n2cc(Br)ccc2n1,76%
16,COc1ccccc1C(=O)Nc1nnc(S(=O)(=O)N(C)c2ccc(Cl)cc2)s1,95%
17,COCc1oc2ccc(NS(=O)(=O)c3ccc(C)cc3)cc2c1C(=O)OC,60%
18,COCCCn1c(=O)c2sccc2n2c(CCCC(=O)NCc3ccc(F)cc3)nnc12,92%
19,O=C(Nc1ccccn1)c1cccs1,109%
20,CC(=O)c1ccc(NC(=O)C(Cc2ccccc2)NS(=O)(=O)c2ccc3c(c2)CCC(=O)N3)cc1 (centres undefined),84%
